Data on 32 compounds can be found in PubChem BioAssay.

A short description of the test: sensitizers of A549 cells to miR-34 induction, primary screen, imaging, A549 dox-inducible miR-34, nuclei and caspase counts (AID 1347080). Also: test concentration not given here. The note with it: A549 miR-34 inducible, Hoechst nuclei count, 48 h.
[1] abbreviates: stronger effect = lower value, cell number ratio, induced over uninduced.
[2] abbreviates: measured here: relative caspase fold change +Dox/-Dox.
The mark [3] stands for this setting: measured here: total cells with miR-34 induction, stronger effect = lower value.
Setting [4] is: measured here: total cells without miR-34 induction.

“And” between values parts separate entries of the source, which are not always exact repeats. Equal entries are not always repeated. The source made the active and inactive calls.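 The calls were made as follows: active = compounds whose cell count with miR-34 switched on is under 0.7 times the count with it off; inactive = the rest.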

Consider `CCCCC[C@H](O)/C=C/[C@H]1C(=O)C[C@H](O)[C@@H]1CCCCCCC(=O)O`, for which the fold change by setting is: under setting [1], 0.92 (inactive); under setting [2], 0.486. For the same compound, the cell count under setting [3] was determined as 4900 and the cell count under setting [4] was found to be 5320.
Regarding `O=C(O)CCC/C=C\C[C@H]1[C@@H](/C=C/[C@@H](O)CCc2ccccc2)[C@H](O)C[C@H]1O`, the fold change is 0.969 (inactive) under setting [1] and 0.334 under setting [2]. Further, the cell count by setting is: under setting [3], 5150; under setting [4], 5310.
Consider `N[C@@H](CSCCB(O)O)C(=O)O`, for which the fold change runs as follows: under setting [1], 1.01 (inactive); under setting [2], 1.73. In addition, the cell count by setting is: under setting [3], 6340; under setting [4], 6260.
Regarding `CCCCC[C@](C)(O)/C=C/[C@H]1[C@H](O)CC(=O)[C@@H]1C/C=C\CCCC(=O)O`, the fold change runs as follows: under setting [1], 0.915 (inactive); under setting [2], 1.22. Further, the cell count turned out to be 5410 under setting [3] and 5910 under setting [4].
`CCCCC[C@H](O)/C=C/[C@@H]1[C@@H](CCCCC(CC(=O)O)OC)[C@@H](O)C[C@H]1O` (stereo partly drawn): the fold change reads like this: under setting [1], 0.924 (inactive); under setting [2], 1.3. Also, the cell count runs as follows: under setting [3], 5980; under setting [4], 6470.
On to `CCCCCC(=O)CC[C@H]1[C@H](O)CC(=O)[C@@H]1C/C=C\CCCC(=O)O`, for which the fold change reads like this: under setting [1], 0.975 (inactive); under setting [2], 1.25. Also, the cell count runs as follows: under setting [3], 6140; under setting [4], 6290.
In the same order, the values of `NC(=O)CCC/C=C\C[C@@H]1[C@@H](/C=C/[C@@H](O)CCc2ccccc2)[C@H](O)C[C@@H]1O` are 0.961 (inactive), 1.58, 6210 and 6460.
On to `CCCCC1C(=O)CC[C@H]2[C@@H]1CC(=O)[C@@H]2C/C=C\CCCC(=O)O` (stereo partly drawn), for which the fold change under setting [1] is 1.07 (inactive) and the fold change under setting [2] was found to be 1.48. Besides, the cell count amounted to 5940 under setting [3] and 5580 under setting [4].
As to `CC(C)OC(=O)CCC/C=C\C[C@H]1C(=O)C[C@@H](O)[C@@H]1/C=C/[C@@H](O)COc1cccc(C(F)(F)F)c1`, the fold change reads like this: under setting [1], 0.919 (inactive); under setting [2], 1.4. Further, the cell count runs as follows: under setting [3], 5960; under setting [4], 6490.
Consider `O=C(O)CCC/C=C\C[C@@H]1[C@@H](/C=C/[C@H](O)COc2cccc(C(F)(F)F)c2)[C@H](O)C[C@@H]1O`, for which the fold change runs as follows: under setting [1], 1.06 (inactive); under setting [2], 0.987. The cell count by setting is: under setting [3], 6230; under setting [4], 5890.
On to `O=C(O)CCC/C=C\C[C@@H]1[C@@H](/C=C/[C@@H](O)C2CCCCC2)[C@H](O)C[C@@H]1O`, for which the fold change by setting is: under setting [1], 0.938 (inactive); under setting [2], 1.34. The cell count amounted to 5910 under setting [3] and 6300 under setting [4].
In the same order, the values of `COC(=O)CCCCCC[C@@H]1[C@@H](CC[C@@H](O)CSc2ccccc2F)[C@H](O)C[C@@H]1O` are 0.962 (inactive), 2.89, 5920 and 6150.
Take `CCCCC(C)(C)[C@H](O)/C=C/[C@H]1[C@H](O)CC(=O)[C@@H]1CCCCCCC(=O)O`: the fold change under setting [1] is 0.94 (inactive) and the fold change under setting [2] stood at 1.17. The cell count under setting [3] was 5660 and the cell count under setting [4] worked out at 6020.
As for `CCCCCC(=O)/C=C/[C@@H]1[C@H](C/C=C\CCCC(=O)O)[C@H](O)C[C@H]1O`, the fold change is, setting by setting: under setting [1], 0.99 (inactive); under setting [2], 3.22. Besides, the cell count came out at 5630 under setting [3] and 5690 under setting [4].
For `O=C(O)CCC/C=C\C[C@@H]1[C@@H](/C=C/[C@@H](O)C2Cc3ccccc3C2)[C@@H](F)C[C@@H]1O`, the fold change under setting [1] is 0.86 (inactive) and the fold change under setting [2] turned out to be 2.11. The cell count reads like this: under setting [3], 4580; under setting [4], 5320.
Take `CCCCC[C@H](O)/C=C/[C@H]1C(=O)C[C@H](O)[C@@H]1CCCCCCCO`: the fold change is, setting by setting: under setting [1], 1.14 (inactive); under setting [2], 1.46. Also, the cell count amounted to 5820 under setting [3] and 5120 under setting [4].
`C[n+]1ccc(/C=C/c2c[nH]c3ccccc23)cc1`: the fold change was 1.05 (inactive) under setting [1] and 1.99 under setting [2]. Also, the cell count by setting is: under setting [3], 1600; under setting [4], 1530.
As to `O=C(O)CCCCCC[C@@H]1[C@@H](CC[C@@H](O)CCc2cccc(C(F)(F)F)c2)[C@H](O)C[C@@H]1O`, the fold change is 1.13 (inactive) under setting [1] and 1.38 under setting [2]. Moreover, the cell count reads like this: under setting [3], 6150; under setting [4], 5440.
On to `CCCCC/C=C\CCCC/C=C\C/C=C\CCCC(=O)O`, for which the fold change reads like this: under setting [1], 0.917 (inactive); under setting [2], 0.462. The cell count runs as follows: under setting [3], 5360; under setting [4], 5850.
For `CCCCC[C@H](O)/C=C/[C@@H]1[C@H](CCCCCCC(=O)O)[C@@H](O)C[C@H]1O` the same measures were 0.957 (inactive), 1.43, 6250 and 6530.
For the compound `CS(=O)(=O)NC(=O)CCCCCCCCCC=C(Br)Br`, the fold change under setting [1] is 0.853 (inactive) and the fold change under setting [2] is 1.19. Moreover, the cell count runs as follows: under setting [3], 4860; under setting [4], 5700.
With `CCCCC/C=C\C/C=C\CCCC/C=C\CCCC(=O)O`, the fold change is 0.985 (inactive) under setting [1] and 0.344 under setting [2]. Further, the cell count by setting is: under setting [3], 5360; under setting [4], 5440.
Take `CC(C)Oc1ccc(C(=O)c2ccc(NC3=NCCN3)cc2)cc1`: the fold change is 1.07 (inactive) under setting [1] and 0.773 under setting [2]. Also, the cell count by setting is: under setting [3], 6020; under setting [4], 5650.
Turning to `CCCCCC/C=C\CCCCCCCC(=O)OCC`, the fold change under setting [1] is 0.904 (inactive) and the fold change under setting [2] came out at 1.03. Also, the cell count runs as follows: under setting [3], 5560; under setting [4], 6150.
`CCCCC[C@@H](O)/C=C/[C@@H]1[C@@H](C/C=C\CCCC(=O)O)[C@@H](O)C[C@H]1O`: the fold change reads like this: under setting [1], 0.977 (inactive); under setting [2], 1.24. Further, the cell count runs as follows: under setting [3], 5960; under setting [4], 6100.
For the compound `c1ccc([B-]2(c3ccccc3)[NH2+]CCO2)cc1`, the fold change runs as follows: under setting [1], 0.926 (inactive); under setting [2], 1.45. In addition, the cell count was 3950 under setting [3] and 4260 under setting [4].
In the same order, the values of `CCCCC[C@H](O)/C=C/[C@H]1CCC(=O)[C@@H]1C/C=C\CCCC(=O)O` are 0.932 (inactive), 1.35, 6060 and 6510.
For `CCCCCCCC(=O)CC[C@@H]1[C@@H](C/C=C\CCCC(=O)O)[C@@H](O)C[C@H]1O`, the fold change is, setting by setting: under setting [1], 0.944 (inactive); under setting [2], 1.3. The cell count by setting is: under setting [3], 5400; under setting [4], 5720.
As for `CCCCC[C@H](O)/C=C/[C@@H]1[C@@H](C/C=C/CCCC(=O)O)[C@@H](O)C[C@H]1O`, the fold change under setting [1] was 0.9 (inactive) and 0.944 (inactive); the fold change under setting [2] was 1.55 and 0.855. Further, the cell count is, setting by setting: under setting [3], 5350 and 5640; under setting [4], 5940 and 5970.
With `NC(=O)c1cccc(-c2cccc(OC(=O)NCCCCCCc3ccccc3)c2)c1`, the fold change reads like this: under setting [1], 0.904 (inactive); under setting [2], 0.743. The cell count is, setting by setting: under setting [3], 5110; under setting [4], 5650.
Turning to `O=C(/C=C/c1cccc(C(=O)NO)c1)NO`, the fold change was 0.962 (inactive) under setting [1] and 1.09 under setting [2]. The cell count runs as follows: under setting [3], 4750; under setting [4], 4940.
In the same order, the values of `O=C1OC2(c3ccc(O)cc3Oc3cc(Oc4ccc(O)cc4)ccc32)c2ccccc21` (stereo not drawn) are 0.956 (inactive), 1.49, 6230 and 6520.
